Laboratory results from PubChem BioAssay AID1259313 (Sanford-Burnham Center for Chemical Genomics, 2017).
Screen size: about 340,000 compounds; about 8,500 (2.5%) were called active. Many of the other results were omitted from the sample, so actives are more common in it than they were. Values without a mark were called inactive.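 How the source made its calls: active means melting temperature shift of at least 10% of the positive control shift, at one fixed dose; inactive means the rest.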

system: Glutamate receptor ionotropic, NMDA 3A (GRIN3A) ligand-binding domain; assay: binders of NR3A ligand-binding domain, primary screen, biophysical, differential scanning fluorimetry, uHTS (AID 1259313); conditions: NR3A LBD differential scanning fluorimetry, at 25 µM, stronger effect = higher value, 0% = protein alone, 100% = glycine-bound protein

Structure (SMILES) | Tm shift relative to glycine control
O=C(O)c1cscn1 | -2.23%
N#C/C(=C(/O)Cc1cccc2ccccc12)c1nc2ccccc2s1 | 19.3% (active)
C#CCO[C@@H]1C[C@H](n2cnc3c(=O)[nH]c(NC(=O)C(C)C)nc32)O[C@@H]1CO | 0%
CCOC(=O)C1CCN(C(=O)Nc2ccc(Cl)cc2)CC1 | 3.57%
O=C(COC(=O)c1cc(=O)[nH]c2ccccc12)Nc1nc(-c2cccc(Br)c2)cs1 | 10.6% (active)
COc1ccc(NC(=O)CN(C)C(=O)/C=C/c2cn(Cc3ccccc3)nc2-c2cccnc2)cc1 | -0.36%
CC12CCC(C(=O)N(c3cccc(Cl)c3)C1=O)C2(C)C (centres undefined) | 18.6% (active)
COc1ccc(NS(=O)(=O)c2ccc3oc(SCC(N)=O)nc3c2)cc1 | -0.47%
N#Cc1ccccc1S(=O)(=O)N1CCN(Cc2c(O)ccc3ccccc23)CC1 | -5.71%
CCOC(=O)CN(C)S(=O)(=O)c1ccc(-c2cc(C(=O)OC)sc2C(F)(F)F)cc1 | -0.21%
CCCn1c(C)cc(-c2csc(NC(=O)CCc3nc4ccccc4c(=O)[nH]3)n2)c1C | -0.45%
NS(=O)(=O)c1ccc(NC(=S)N2CCCC2)cc1 | -6.36%
Cc1cc(NC(=O)CN2C(=O)NC(CCc3ccccc3)C2=O)no1 (centres undefined) | 0%
Cc1[nH]n(C)c(=O)c1N=Nc1ccc(S(C)(=O)=O)cc1 | 1.71%
O=C(Nc1nc2ccc([N+](=O)[O-])cc2s1)c1ccc(S(=O)(=O)N2CCCc3ccccc32)cc1 | 18.8% (active)
O=C(NNC(=O)c1ccco1)Nc1ccccc1 | 1.84%
Cc1c(CC(=O)NCC(=O)NCC(=O)O)c(=O)oc2cc3oc4c(c3cc12)CCCC4 | 31.7% (active)
NC(=O)c1ccc(NC(=O)COC(=O)c2c3c(nc4ccccc24)/C(=C\c2ccc4c(c2)OCO4)CCC3)cc1 | 31.8% (active)
COC(=O)C1C(=O)NCC1c1ccc(OC)cc1 (centres undefined) | -0.83%
O=C(NCCCn1ccnc1)c1cc(-c2ccccc2)on1 | 1.42%

Structure (SMILES) | Tm shift relative to glycine control
O=[N+]([O-])c1cc(C(F)(F)F)ccc1NCCc1ccncc1 | 0.61%
COc1ccc(NC(C(=O)Nc2cccc(C(C)=O)c2)c2ccccc2)cc1 (centres undefined) | -15.9%
CC(OC(=O)c1cc2ccccc2[nH]1)C(=O)N(C)c1ccccc1 (centres undefined) | -1.09%
COc1cccc(NC(=O)C(Sc2nc3ccccc3c(=O)n2CC(C)C)c2ccccc2)c1 (centres undefined) | 5.55%
O=C(COC(=O)/C=C/c1cccc(Cl)c1)NCCc1ccccc1 | 0.53%
O=C(Cc1ccc(Cl)c(Cl)c1)Nc1ccc(SC(F)F)cc1 | 25.9% (active)
CCN(CC)c1ccc(NC(=O)c2ccc(=O)[nH]c2)cc1S(=O)(=O)Nc1ccc(OC)cc1 | -4.98%
O=S(=O)(Nc1n[nH]c(C(F)(F)F)n1)c1ccccc1 | -16.9%
COc1ccc(-n2cnnc2SCC(=O)Nc2cccc([N+](=O)[O-])c2)cc1 | -0.86%
O=C(CCCN1C(=O)CSc2ncccc21)N1CCN(c2cccc(C(F)(F)F)c2)CC1 | -1.45%
CCN(C(=O)COC(=O)CCOc1cccc(C)c1)c1c(N)n(Cc2ccccc2)c(=O)[nH]c1=O | 0.18%
C=CCn1c(=NC(=O)c2ccc(S(=O)(=O)N3CCCC3)cc2)sc2cc(NC(C)=O)ccc21 | 18.6% (active)
CC(C)(C)n1ncc2c(=O)n(Cc3c(Cl)cccc3Br)cnc21 | -3.98%
CCOc1ccc(NC(=O)CSc2nncn2C)cc1 | -0.09%
OC(CNCc1ccc(Cl)c(Cl)c1)c1ccccc1 (centres undefined) | 2.04%
COc1ccc(CSc2nnnn2-c2ccc(C(=O)O)cc2)cc1 | 3.65%
C#CCOCCOCCOCCNc1nc(N2CCN(C(=O)Cn3cc(CCO)nn3)CC2)nc(N2CCN(C(=O)[C@H](CCCCN)n3cc(CCCC)nn3)CC2)n1 | 0.76%
CCCn1c(=O)c2c(C(F)(F)F)cc(-c3cccs3)nc2n(CCC)c1=O | 0.77%
COc1cc(CN(C)Cc2nc3cc(C(F)(F)F)ccc3c(=O)[nH]2)ccc1OC(F)F | 0.52%
COCC(=O)Nc1ccc(Br)cc1 | -2.19%

Structure (SMILES) | Tm shift relative to glycine control
COc1ccc(NC(=O)NCCN2CCN(c3ccc(C)cc3)CC2)c(Cl)c1 | -3.16%
COc1cc(C(C)=O)ccc1OC(C)C(=O)Nc1ccc(S(=O)(=O)N2CCCC2)cc1 (centres undefined) | 1.81%
Cc1ccc2[nH]cc(CCNC(=O)c3ccc([N+](=O)[O-])cc3)c2c1 | 9.11%
CC(C)CCNC(=O)CN(C(=O)Cn1nnc(-c2ccc(F)cc2)n1)C1CCCC1 | -0.75%
CC(C)c1c(C(=O)N/N=C/c2ccc(-c3ccccc3)cc2)nnn1-c1nonc1N | 1.62%
C=CCSc1nnc(Cn2c(=O)sc3ccccc32)n1C | -0.55%
CCc1cccc(NC(=O)COC(=O)C2CCN(c3ccc(C(F)(F)F)cn3)CC2)c1 | 12.6% (active)
COc1cccc(-n2c(SCC(=O)c3c[nH]c4ccccc34)nc3ccccc3c2=O)c1 | 8.21%
CC(=O)/C(=N\Nc1ccc(Cl)cc1Cl)Sc1cccc2cccnc12 | -8.55%
CCOC(=O)c1c(Cc2ccc(Cl)cc2)c[nH]c1C | -13.2%
C/C=C/C(=O)OCc1csc(CC(=O)Nc2ccccc2C)n1 | -1.3%
O=C(COC(=O)c1c2c(nc3ccccc13)/C(=C\c1cccs1)CCC2)Nc1ccccc1Cl | 14.6% (active)
COc1ccc(OC)c(-c2csc(-c3cccs3)n2)c1 | 2.35%
CN(CC(=O)Nc1c(Cl)cccc1Cl)C(=O)CNC(=O)C1CCCCC1 | 0.17%
COc1ccc(NC(=O)Nc2cccc3cccnc23)cc1 | 12.4% (active)
O=C(CSc1nc(Nc2ccccc2)nc(N2CCOCC2)n1)Nc1cc(Cl)ccc1O | 32.6% (active)
COc1cc(NC(=O)COc2ccccc2Cl)ccc1NC(=O)C(C)C | -1.36%
NC(=O)c1ccsc1NC(=O)COC(=O)COc1ccc(C=O)cc1 | -1%
Cc1ccccc1-n1nnc2c(=O)oc3ccccc3c21 | 1.45%
